Source: PubChem BioAssay (Broad Institute)
Vif imaging – HIV Vif inhibition | HEK293T cells, Vif self-association by quenched fluorescence, imaging, 24 h | inhibition, % at 7.49 µM | 340,000 tested, 0.35% active; in the data active means inhibition above about 50%, passing the limit was not always enough; inconclusive means no clear call, values can overlap the other calls; inactive means below about 31%
esBAF inh – blocks esBAF chromatin remodeling in mouse ES cells | 350,000 tested, 2% active | Bmi1-luciferase knock-in reporter, 24 h; 100% = twice the neutral-well signal | reporter increase, % at 12.5 µM | AID 602393; in the data active means activation above about 40%; inconclusive means no clear call, values can overlap the other calls;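 further: 0% = median of the plate's neutral control wells and 100% = double that signal; a rise in the Bmi1 reporter signal indicates esBAF inhibition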
Glyco luc inh – N-linked glycosylation inhibition; D54 ERlucT glycosylation luciferase reporter, 24 h; percent of 100 nM tunicamycin response; reporter increase, % at 12.5 µM; 360,000 tested, 0.23% active; AID 588692;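 active means mean luciferase reporter signal, scaled so untreated is 0 and the glycosylation-blocking control 100, at or above a set limit in every replicate; inconclusive means mean reaches the limit but not every replicate does; inactive means mean below the limit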;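 further: luciferase carries N-glycosylation sites so blocking glycosylation raises the light; 0% = median of neutral control wells and 100% = median of 100 nM tunicamycin wells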
Wnt bcat act – Wnt/beta-catenin pathway activation | activation, % at 9.35 µM | Wnt/beta-catenin reporter cell assay, activator, plate reader | 300,000 tested, 1.2% active; in the data active means activation above about 30%, passing the limit was not always enough; inconclusive means no clear call, values can overlap the other calls;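 further: 0% = neutral control wells and 100% = positive control wells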
MITF TRPM1 HTS – MITF TRPM1 promoter activation in melanoma cells. AID 588334. activation, % at 12.5 µM. SK-MEL-5 TRPM1-promoter luciferase, 24 h; % of positive control, neutral wells = 0. 300,000 tested, 0.75% active;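 active means mean activation of at least 80% with every replicate also reaching 80%; inconclusive means mean reaches 80% but some replicate falls short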;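 further: 0% = neutral control wells and 100% = parthenolide positive control wells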
PfHsp90 set2 – growth inhibition of yeast expressing Plasmodium Hsp90 | 310,000 tested, 0.32% active | S. cerevisiae expressing PfHsp90, BacTiter-Glo ATP, 48 h; yeast lacking PDR1 and PDR3 efflux regulators | inhibition, % at 9.4 µM | AID 504621;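 active means every replicate shows inhibition above about 80%, whatever the replicate mean, limit read from the data; inconclusive means mean inhibition reaches the set limit but some replicate falls short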;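 further: 0% = DMSO neutral controls and 100% = 20 µM radicicol positive controls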
Numbers without * were called inactive; ? = inconclusive; / = no result shown; ! = not active in a repeat. Compounds with a hit are over-represented: about 3% of the library has one in this group of screens.

SMILES | Vif imaging | esBAF inh | Glyco luc inh | Wnt bcat act | MITF TRPM1 HTS | PfHsp90 set2
COc1cccc(CC(=O)Nc2ccc3c(c2)OC2(CCCC2)O3)c1 | -10 | 42* | -2 | 3 | 19 | -23
O=C(CCCO)NNc1c2ccccc2nc2ccccc12 | 4 | / | 2 | 3 | 2 | 0
CSc1ccccc1C(=O)NCCCOC(C)C | -6 | -3 | 2 | 1 | -5 | 15
O=C(NCc1cccs1)c1cc(-c2cccs2)on1 | -2 | ? | 0 | / | 61 | /
COCc1cn(CC[C@H]2CC[C@@H](NC(=O)Nc3ccc(C(F)(F)F)cc3)[C@H](CO)O2)nn1 | / | 2 | / | / | / | /
COc1ccc(C(O)c2nc(-c3ccc(C)c(C)c3)cs2)cc1 (stereo not given) | 5 | 8 | 2 | 0 | / | /
Cc1cc(=O)[nH]c(SCC(=O)Nc2nc3c(s2)CCCC3)n1 | -8 | 7 | 0 | 2 | / | 19
O=C(COC(=O)c1cc(Cl)ccc1O)NNC(=O)c1ccc([N+](=O)[O-])cc1 | 8 | -6 | 2 | 3 | 0 | -10
CC(=O)n1c2ccccc2c2c1c1ccccc1n2C | -2 | -7 | 4 | 7 | -8 | 6
CCC(=O)Nc1nc(-c2ccc3c(c2)CC(C)N3S(C)(=O)=O)cs1 (stereo not given) | / | 54* | -1 | 7 | 35 | 5
Cn1c(=O)c2c(O)c(Cc3ccccc3)c(=O)n(C)c2n(C)c1=O | 9 | / | -1 | 2 | / | 20
O=C(CCc1ccccc1)NC(c1cccs1)c1cc(Cl)c2cccnc2c1O (stereo not given) | -39 | / | -16 | -4 | -58 | 101*
C/C(=N/NC(=O)c1ccco1)c1ccc(NC(=O)c2ccc(Br)o2)cc1 | 1 | 47* | 0 | 17 | 71 | -8
COC(=O)c1ccc(COc2ccc(/C=N/N3CCN(C)CC3)cc2)cc1 | -3 | / | -7 | -2 | 50 | -30
COc1ccc2sc(-c3ccccc3OC)c(-c3ccc(O)cc3)c2c1 | 11 | -8 | -3 | -2 | 1 | 107*
CCOc1ccc(C(=O)Nc2ccc3c(c2)OCCO3)cc1[N+](=O)[O-] | 2 | / | -1 | 0 | 25 | -4
CC(=O)Nc1ccc(NC(=O)c2ccccc2F)cc1 | 6 | 16 | 1 | 20 | / | /
O=C(Nc1ccc2c(c1)OCCO2)c1cc2sccc2n1Cc1ccc(F)cc1 | -8 | 28 | -6 | 5 | 22 | -11
O=C(Cc1sc(Nc2ccccc2)nc1-c1ccccc1)NCc1ccccc1 | 98* | 75* | -2 | 7 | 22 | -27
CCOC(=O)c1c(C)[nH]c(C(=O)COC(=O)c2cccnc2Cl)c1C | -9 | 65* | 0 | 16 | 83* | -10
O=C(CCN1C(=O)/C(=C/c2cccs2)SC1=S)N1CCCCC1 | 37 | -3 | 50* | 1 | -7 | 15
O=C(CSc1nnnn1C1CCCC1)Nc1ccc2c(c1)OCO2 | -1 | -2 | 0 | / | 6 | 13
Cc1csc2c(=O)sc(NC(=O)c3ccc(F)cc3Cl)nc12 | -2 | -11 | 1 | 6 | / | 3
CC(C)c1[nH]nc2c1C(C1C=CCCC1)C(C#N)=C(N)O2 (stereo not given) | -7 | / | 2 | 46* | -10 | -8
O=C(/C=C/c1ccccc1Cl)Nc1ccccc1 | -9 | / | -16 | 45* | / | -2
SMILES | Vif imaging | esBAF inh | Glyco luc inh | Wnt bcat act | MITF TRPM1 HTS | PfHsp90 set2
CC(C)(C)C(=O)O/N=C(\N)COc1cccc(Cl)c1 | 0 | 81* | 4 | 11 | 55 | -7
CS(=O)(=O)N1CCC(NC(=O)Nc2ccc(OC(F)(F)F)cc2)CC1 | 5 | 8 | -1 | -1 | -3 | -14
Cc1cc(O)c(C(C)C)cc1N=Nc1ccccc1C(=O)O | 5 | -4 | 0 | 0 | -3 | -3
Cc1cc2n(n1)C(c1c[nH]c3ccccc13)Nc1ccccc1-2 (stereo not given) | 10 | 7 | -2 | / | -22 | 125*
O=C(NCC[C@@H]1CC[C@H](NC(=O)c2cnccn2)[C@@H](CO)O1)c1ccc2c(c1)OCO2 | / | -3 | / | / | / | /
Cc1ccc(-n2c(COc3ccccc3)nnc2SCC(=O)O)cc1 | / | -1 | 2 | 62* | / | /
O=[N+]([O-])c1cccc(NC(=S)N2CCc3ccccc3C2)c1 | -7 | 58* | -4 | 5 | 14 | -21
CC(C)(C)c1nc(CN2CCOCC2)ccc1O | 4 | 7 | 0 | / | -1 | /
CC(C)C1Oc2ccccc2C(=O)N(CC(=O)c2ccc3c(c2)OCCO3)C1=O (stereo not given) | -19 | 71* | -10 | 33* | 58 | -1
CCn1nc(C(=O)NNC(=O)c2ccccc2)c2ccccc2c1=O | -3 | 46* | 2 | 12 | 29 | 29
COc1ccc(/C=C/C(=O)c2ccc[nH]2)cc1OC | 20 | 53* | -4 | 6 | 59 | /
COc1ccc(Cl)cc1C(Nc1cccnc1)c1ccc2cccnc2c1O (stereo not given) | -1 | / | 6 | 5 | -27 | 104*
CCCc1ccc2oc(C(=O)NCCc3nc(C(=O)OCC)cs3)c(C)c2c1 | / | / | -1 | 17 | 29 | 4
Cc1ccc(NC(=O)c2cccc3ccccc23)cc1 | -2 | 61* | 3 | -1 | / | 25
COC(=O)c1ccc(N2CCCCC2)c(N)c1 | 15 | 58* | 0 | 16 | 88* | /
O=C(N/N=C/c1cc(Br)c(Br)o1)c1ccc2c(c1)OCCO2 | -3 | 58* | 0 | 37* | / | 4
CC(=O)Nc1ccc2c(c1)ncn2-c1ccc(C)cc1 | 6 | / | -4 | 43* | 39 | /
Cc1ccc(CNC(=O)CCC(=O)Nc2nnc(C3CCCCC3)s2)cc1 | 5 | / | -1 | 4 | 5 | -26
CCCn1c(=O)c(C(=O)NCCc2ccc(Cl)cc2)c(O)c2ccccc21 | -3 | -3 | 1 | -1 | / | 0
O=C(CN(C(=O)Cn1nnc(-c2ccc(F)cc2)n1)c1ccc(F)c(Cl)c1)NCC1CCCO1 (stereo not given) | 23 | / | 0 | 41* | 9 | -13
N#Cc1c(-c2cccnc2)c2c([nH]c1=O)-c1ccccc1OC2 | -1 | 3 | 1 | 44* | / | 10
CN(C)c1ccc(C(=O)/C=C/c2ccccc2)cc1 | 8 | 68* | -8 | / | ? | 7
COc1ccc(/C=C/C(=O)c2ccc(OC)cc2OC)cc1 | -17 | -5 | 10 | 0 | 24 | -3
NS(=O)(=O)c1ccc(CCNC(=O)c2ccccc2-c2ccccc2)cc1 | 5 | 0 | 1 | -5 | -4 | -12
CC1=C(N2CCOCC2)CCC1=O | 7 | -4 | 4 | 0 | -6 | 37
COc1ccc(S(=O)(=O)N2CCC(n3cnc4cc(C(F)(F)F)ccc43)CC2)cc1 | -25 | -1 | -4 | -5 | / | /
Cc1cccc(C)c1OCc1cc(C(=O)N2CC3C[C@@H]4CC2C[C@H](C3)C4)no1 | -4 | 82* | -4 | 36* | 115* | 1
